Sampled rows, rich in hits. Any-hit rate of the full collection: about 2.3%.
CHO-K1 Ca ag – counter-screen for M1 agonists: effect in parental CHO-K1 cells | Fluo-8 calcium fluorescence; scaled to maximal ATP response, vehicle zero | activation, % at 3 µM | 360,000 tested, 0.48% active | AID 602248, 2012; in the data active = activation above about 15%;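 note: untransfected CHO-K1 host cells lacking M1 receptor as counterscreen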
M1 ag – human M1 muscarinic receptor agonists, primary screen, Fluo-8 calcium fluorescence, CHO-K1 cells, HTS; activation, % at 3 µM; 360,000 tested, 0.33% active; CHO-K1 hM1, agonist mode; 0% DMSO, 100% acetylcholine EC100;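 active = activation above the run's mean compound activation plus 3 SD, cut at about 16% in these data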;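 note: peak over basal fluorescence ratio within a 140 s kinetic read after compound addition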
Target sequence (P11229 whole entry, looked up): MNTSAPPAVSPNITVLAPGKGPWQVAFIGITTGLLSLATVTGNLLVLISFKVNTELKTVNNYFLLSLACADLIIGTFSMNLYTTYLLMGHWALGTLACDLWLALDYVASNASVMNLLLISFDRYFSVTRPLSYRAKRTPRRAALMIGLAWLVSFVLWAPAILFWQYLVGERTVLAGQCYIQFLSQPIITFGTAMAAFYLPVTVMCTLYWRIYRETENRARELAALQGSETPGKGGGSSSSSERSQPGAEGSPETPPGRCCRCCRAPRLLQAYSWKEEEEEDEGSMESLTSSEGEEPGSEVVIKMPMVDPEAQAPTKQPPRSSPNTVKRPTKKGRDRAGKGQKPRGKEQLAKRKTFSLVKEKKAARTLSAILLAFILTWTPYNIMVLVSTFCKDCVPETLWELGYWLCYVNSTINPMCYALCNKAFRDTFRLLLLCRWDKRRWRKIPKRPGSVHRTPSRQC
M1 PAM – human M1 muscarinic receptor positive allosteric modulators, primary screen, CHO-K1 cells, Fluo-8 calcium fluorescence, 1536-well. CHO-K1 hM1, ACh EC20; 0% = ACh EC20, 100% = maximal ACh. Muscarinic acetylcholine receptor M1 (Homo sapiens), P11229. activation, % at 3 µM. 360,000 tested, 0.088% active; in the data active = activation above about 19%, passing the limit was not always enough
M1 antag – human M1 muscarinic receptor antagonists, primary screen, CHO-K1 cells, Fluo-8 calcium fluorescence, 1536-well; CHO-K1 hM1, ACh EC80 antagonist; 360,000 tested, 1.3% active; Muscarinic acetylcholine receptor M1 (Homo sapiens), P11229; inhibition, % at 3 µM; AID 588852, 2011;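 active = percent inhibition above its own plate's cutoff, namely the mean of that plate's compound wells plus 3 SD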;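 note: peak over basal fluorescence ratio during 140 s after agonist addition; 0% = ACh EC80 plus DMSO and 100% = DMSO alone without agonist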
M1 PAM parental – nonselective calcium activators in parental CHO-K1 cells, primary screen, counter-screen for M1 PAM project, cell-based, Fluo-8 calcium fluorescence, full deck, 1536-well | AID 602247, 2012 | activation, % at 3 µM | 360,000 tested, 0.02% active | ATP EC20; 0% at ATP EC20, 100% at ATP max;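 active = activation above the run cutoff, the mean activation of all test compounds plus 3 SD, cut at about 40% in these data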;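 note: peak over basal fluorescence ratio in a 140 s read after ATP addition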
CHO-K1 Ca antag – counter-screen for M1 antagonists: effect in parental CHO-K1 cells; ATP-induced calcium, Fluo-8 fluorescence; inhibition, % at 3 µM; 360,000 tested, 0.6% active; AID 602250;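 active = inhibition above a per-plate cutoff, the plate's mean sample inhibition plus 3 SD, cut at about 24% in these data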;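 note: 0% = DMSO plus EC80 ATP and 100% = DMSO alone without ATP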
* marks the source's active call; other numbers are inactive results; . = no result given.

SMILES	CHO-K1 Ca ag	M1 ag	M1 PAM	M1 antag	M1 PAM parental	CHO-K1 Ca antag
CCCCn1c(=O)[nH]c(=O)c2c1nc(-c1ccccc1OC(F)F)n2C	2	-5	4	-3	-5	-15
OCC1(CCc2ccccc2)CCCN(C/C=C/c2ccccc2)C1 (stereo unspecified)	0	-9	-25	35*	-9	-9
CCOC(=O)c1cc(C(=O)c2cc(F)ccc2O)coc1=N	2	-2	8	-12	13	-7
Fc1ccc2[nH]c3c(NCc4ccccc4)ncnc3c2c1	19*	2	-4	23	-23	34*
CN(C)C(CNc1ncnc2sc3c(c12)CCCCC3)c1ccco1 (stereo unspecified)	0	-7	-15	17	12	-6
O=C(NCc1csc2ccccc12)Nc1cc(Cl)cc(Cl)c1	4	0	-21	33*	-18	13
CN(c1ccccc1)S(=O)(=O)c1ccc(Cl)c(C(=O)Nc2ccncc2)c1	16*	0	-10	20	0	-15
COc1ccc(N/N=C(\C#N)C(=N)SCc2ccccc2)cc1	18*	4	2	-2	8	-14
C=CCOC(=O)C1=C(C)NC(=S)C(C#N)(CC=C)C1c1ccccc1Cl (stereo unspecified)	17*	5	8	-1	10	2
Cc1cc(C)n(-c2nc3c(c(=O)[nH]c(=O)n3C)n2Cc2ccccc2)n1	0	-3	1	-3	-5	25*
Oc1ccccc1/C=N/N1CCCCC1	0	31*	-5	5	1	-3
NC(=O)c1ccc(NC(=O)c2ccc3c(c2)CCN3S(=O)(=O)c2ccccc2)cc1	2	-5	11	-2	-24	26*
COCc1cc(CN2CCCC(C(=O)c3cccc(C(F)(F)F)c3)C2)ccc1OC (stereo unspecified)	2	-12	-31	43*	14	-9
COc1c(C)cc(S(=O)(=O)NCc2ccccn2)c(C)c1C	0	-2	9	-11	3	-9
CCOc1ccc(-c2cc(C(=O)N/N=C/c3cccnc3)c3ccccc3n2)cc1	24*	7	-4	-5	-1	13
O=C(c1cc2c(s1)CCCC2)N1CCN(CCO)CC1	0	-2	-8	12	-18	17
COCCCNC(=O)c1nc2ccccc2c(=O)n1NC(=O)Nc1c(Cl)cccc1Cl	1	-1	7	-7	3	-8
OC(COC(c1ccccc1)c1ccccc1)CN1CCCCC1 (stereo unspecified)	0	-7	-4	-12	0	6
O=C(CC1NCCN(Cc2ccccc2)C1=O)Nc1ccccc1 (stereo unspecified)	2	-3	4	4	9	-9
COc1ccc(N2CCN(CC(=O)Nc3nc(C)cs3)CC2)cc1	1	5	16	-11	5	-6
CCCCN1CC(N(C)CCN(C)C)CS1(=O)=O (stereo unspecified)	1	-10	11	-20	25	6
CCN(CC)c1ccc2cc(-c3nc4ccccc4[nH]3)c(=O)oc2c1	80*	279*	-38	69*	-14	8
CC(C)N1CCN(c2ccncc2S(=O)(=O)N2CCOCC2)CC1	0	-6	-20	48*	16	-9
C[C@@]12C(=O)Nc3ccc(Cl)cc3C(=O)N1[C@H]1c3cc(Cl)ccc3OC[C@@H]1[C@@H]2c1ccccc1	0	-5	-11	18	-23	1
COC(=O)c1ccc(C2C(C(C)=O)=C(C)Nc3ncnn32)cc1 (stereo unspecified)	1	-11	-32	102*	11	-13
SMILES	CHO-K1 Ca ag	M1 ag	M1 PAM	M1 antag	M1 PAM parental	CHO-K1 Ca antag
CCC(C)NCCCOc1cc(Cl)ccc1Cl (stereo unspecified)	0	-4	-14	33*	4	9
Cc1c(NS(=O)(=O)c2cccc(C(=O)N3CCC(C(N)=O)CC3)c2)c(=O)n(-c2ccccc2)n1C	2	4	31*	-35	17	-15
COc1ccnc2c1c(=O)n(Cc1cccc(Cl)c1)c(=O)n2C	0	-2	4	-6	-7	-9
Cc1cc(C)cc(CN2CCC(Oc3ccc(C(=O)N4CCCC4)cc3)CC2)c1	2	-4	-9	9	9	-24
CCC(C)[C@H](NC(=O)C1CC(=O)N(c2ccc(OC)cc2)C1)C(=O)NC1CCCC1 (stereo partly specified)	-1	-2	4	-6	12	-14
Cc1ccc(C(=O)C(C)Oc2ccc3ccc(=O)oc3c2)cc1 (stereo unspecified)	0	-6	6	-14	11	-12
Cc1cccc(NS(=O)(=O)c2cc3c4c(c2)CC(=O)N4CCC3)c1C	3	2	11	-8	13	-9
CCCc1nc(NCc2ccncc2)c2nnn(Cc3ccccc3F)c2n1	1	-2	-5	-16	19	-5
O=C1/C(=C/c2ccc(O)c(O)c2)SC(=S)N1Nc1ccccc1	11	13	-3	15	-3	18
c1ccc(OCCN2CCN(C(c3ccccc3)c3ccccc3)CC2)cc1	1	-8	-25	52*	15	-17
Cc1nc2nc(C)c(CCC(=O)NC(C)c3ccc4c(c3)OCCO4)c(C)n2n1 (stereo unspecified)	1	-6	-10	68*	5	-1
Nc1c2c(nc3sc4c(c13)CCCCC4)CCCCC2	8	-6	-24	51*	1	2
COc1cccc(/C=N/Nc2ncnc3scc(-c4ccccc4)c23)c1O	6	-4	-17	34*	1	1
COc1ccc(NC(=O)C2(C)CCN2C(=O)Cc2ccc(Cl)cc2Cl)cc1OC (stereo unspecified)	5	-3	2	-13	-3	1
Cc1cc2cc(CNC(=O)c3ccc(S(=O)(=O)N4CCCCC4)cc3)ccc2n1C	2	-11	-13	13	-1	4
